The values below come from PubChem BioAssay (NCATS).

“And” between values parts separate entries of the source, which are not always exact repeats. Equal entries are not always repeated. Values without a mark were called inactive. Inconclusive results are not listed. The source made the active and inactive calls. Unless noted, calls come from the whole dose curve; as a rule, active = well fitted curve in the direction sought with a large enough effect; inconclusive = small, poorly fitted or top-dose-only effect, or another doubt; inactive = no such curve, though single readings can be large; an effect the other way counts as inactive or inconclusive.

A short description of assay [1]: qHTS assay for small molecule activators of the nuclear factor-kappa B (NF-kB) signaling pathway (AID 651749; active = well fitted activation curve with a large enough effect in the signal ratio; the % refers to the signal ratio; note: % of control where 0% means no effect). Particulars: NF-kB-bla ME-180 cells, beta-lactamase FRET ratio, 16 h; stronger effect = higher value. The gist of the method: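 In this qHTS format, compounds acting as activators increase NF-kB-driven beta-lactamase in ME-180 cells, measured as disrupted FRET after 16 hr exposure at 37C and 5% CO2.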

Assay [2] can be described thus: qHTS assay for environmental chemicals that activate the Aryl hydrocarbon Receptor (AhR) signaling pathway (AID 651777). Note: % of control where 0% means no effect; nearly all actives have a fitted effect of over 15% in size. Particulars: 1A2-DRE human hepatoma cells, luciferase, 24 h; activation: stronger effect = higher value. The method, boiled down:
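Measured luciferase activity, read 30 min after One-Glo addition at room temperature, from human hepatoma cells bearing a dioxin response element–CYP1A2 promoter reporter and exposed to compound for 24 hr at 37 C.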

The target of assay [3] is Peroxisome proliferator-activated receptor alpha (Homo sapiens) (UniProt Q07869). The experiment in a line: qHTS assay for small molecule agonists of the peroxisome proliferator-activated receptor alpha (PPARalpha) signaling pathway (AID 651778). Note: % of control where 0% means no effect. The settings on record: PathHunter PPARalpha complementation, chemiluminescence, 6 h; stronger effect = higher value. The method, boiled down: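 Enzyme-fragment complementation assay in which ligand-bound PPARalpha translocates and forms an active enzyme that generates chemiluminescence. Cells were plated overnight, exposed to compound for 6 hr at 37 C, and then given detection reagent for 60 min at room temperature.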

Assay [4] can be described thus: qHTS assay for small molecule disruptors of the mitochondrial membrane potential - 5 hr assay (AID 651755; calls by dose curve; note: % is set by controls: 0 for no effect and ±100 for the full control effect; nearly all actives have a fitted effect of over 40% in size). The settings on record: JC-1-type ratio dye; series mostly up to 92.2 µM. The gist of the method:
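Read-out: ratiometric Mito-MPS fluorescence, green monomer (ex 490/em 535) vs red mitochondrial aggregate (ex 540/em 590). HepG2 cells treated 5 hr at 37C before 30 min dye loading.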

Assay [5] concerns the target Tumor necrosis factor (Homo sapiens) (UniProt P01375). The experiment in a line: qHTS assay to identify small molecules that stimulate Tumor Necrosis Factor-alpha (TNF-alpha) secretion (AID 651757; active = well fitted curve in the direction sought with a large enough effect in the signal ratio; the % refers to the signal ratio; note: potency is the fitted concentration of half-maximal effect). Particulars: Human cells, HTRF 665/615 ratio; series mostly up to 92.2 µM. The gist of the method:
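Human monocytic THP-1 cells are plated, treated with compound and held at 37 C for 17 hrs. Labeled anti-TNF-alpha antibody mixture is then added; after 3 hr at room temperature, TR-FRET signal reports secreted TNF-alpha.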

Assay [6] in a line: qHTS assay to identify small molecules that stimulate interleukin-8 (IL-8) secretion (AID 651758; active = well fitted activation curve with a large enough effect in the signal ratio; the % refers to the signal ratio; note: potency is the fitted concentration of half-maximal effect; for activation: 0% is about no effect). Particulars: HTRF ratio (665/615); series mostly up to 92.2 µM. The gist of the method:
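Compounds are added to THP-1 cells (2000 per well) and left 16 hrs at 37 C. A labeled anti-IL-8 antibody pair is then added, and IL-8 secretion is measured by time-resolved FRET after 1-3 hrs at room temperature.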

Assay [7] deals with Nuclear receptor ROR-gamma (Homo sapiens) (UniProt P51449). The experiment in a line: qHTS assay for small molecule antagonists of the retinoid-related orphan receptor gamma (ROR-gamma) signaling pathway (AID 651802). Note: nearly all actives have a fitted effect of over 60% in size. Note: potency is the fitted concentration of half-maximal effect. Particulars: ROR-gamma antagonist cell reporter assay; series mostly up to 92.2 µM. The gist of the method:
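Steps: cells dispensed; compound or DMSO transferred by pin tool; doxycycline added to induce the ROR response element-driven luciferase; plates held 16hr at 37C; ONE-Glo added and luminescence measured.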

Sequence of Tumor necrosis factor (Homo sapiens) (P01375 whole entry, looked up): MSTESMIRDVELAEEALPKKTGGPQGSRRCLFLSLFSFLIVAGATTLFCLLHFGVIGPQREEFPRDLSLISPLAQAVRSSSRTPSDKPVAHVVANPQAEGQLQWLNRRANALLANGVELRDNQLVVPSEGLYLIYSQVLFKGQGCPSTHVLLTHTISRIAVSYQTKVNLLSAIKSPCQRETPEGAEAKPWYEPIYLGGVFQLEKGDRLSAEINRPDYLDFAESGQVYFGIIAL
Sequence of Peroxisome proliferator-activated receptor alpha (Homo sapiens) (Q07869 whole entry, looked up, the tested form may be a part): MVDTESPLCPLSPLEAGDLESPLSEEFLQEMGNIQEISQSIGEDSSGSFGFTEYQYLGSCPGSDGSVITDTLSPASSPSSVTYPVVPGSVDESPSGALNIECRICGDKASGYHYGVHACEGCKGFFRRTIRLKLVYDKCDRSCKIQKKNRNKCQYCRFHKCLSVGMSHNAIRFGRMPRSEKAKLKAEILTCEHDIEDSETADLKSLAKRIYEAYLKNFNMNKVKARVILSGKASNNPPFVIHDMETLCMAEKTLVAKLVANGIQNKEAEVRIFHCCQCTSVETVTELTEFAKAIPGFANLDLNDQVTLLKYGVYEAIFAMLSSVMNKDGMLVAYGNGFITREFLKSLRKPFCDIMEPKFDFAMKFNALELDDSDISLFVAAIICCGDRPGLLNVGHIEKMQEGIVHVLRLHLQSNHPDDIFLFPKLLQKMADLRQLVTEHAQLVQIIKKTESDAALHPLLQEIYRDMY
Sequence of Nuclear receptor ROR-gamma (Homo sapiens) (P51449 whole entry, looked up): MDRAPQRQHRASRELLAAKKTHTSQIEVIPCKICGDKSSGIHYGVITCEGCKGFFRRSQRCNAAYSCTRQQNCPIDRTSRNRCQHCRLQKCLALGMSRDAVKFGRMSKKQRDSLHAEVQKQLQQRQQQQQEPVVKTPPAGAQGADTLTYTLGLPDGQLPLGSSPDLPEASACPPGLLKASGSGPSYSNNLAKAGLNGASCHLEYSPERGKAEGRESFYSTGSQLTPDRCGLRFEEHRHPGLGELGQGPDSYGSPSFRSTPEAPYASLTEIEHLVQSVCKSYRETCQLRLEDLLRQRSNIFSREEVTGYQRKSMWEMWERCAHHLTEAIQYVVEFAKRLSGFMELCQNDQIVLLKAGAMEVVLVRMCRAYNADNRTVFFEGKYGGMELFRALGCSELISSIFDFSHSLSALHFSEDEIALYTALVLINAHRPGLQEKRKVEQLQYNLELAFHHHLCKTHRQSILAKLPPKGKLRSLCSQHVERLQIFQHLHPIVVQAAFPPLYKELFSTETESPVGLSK

For `C=CC(C)(O)CC/C=C(\C)CCC=C(C)C` (centres undefined), the activation in assay [1] is 0.695%; in assay [2], 0.207%. Further, in assay [3], the max response is -0.214%.

Take `CN(CCO)CC(O)Cn1cnc2c1c(=O)n(C)c(=O)n2C` (centres undefined) (tested in a mixture with another compound): the activation is 1.88% in assay [1] and -0.921% in assay [2]. Also, the max response in assay [3] is -0.0909%.

On to `CC(C)[C@@H]1CC[C@@H](C)C[C@H]1O`, for which the activation in assay [1] was 0.809%; in assay [2] it was -0.378%. Further, the max response in assay [3] was -1.09%.

Consider `CCCCC(CC)COS(=O)(=O)O` (centres undefined), for which the activation was -1.03% in assay [1] and -1.44% in assay [2]. For the same compound, in assay [3], the max response is -1.27%.

As to `OB(O)O`, the Potency entry in assay [4], in assay [5], in assay [6] and in assay [7] was “inactive” in each case. For the same compound, the activation in assay [2] was 0.198% and -2.21%. For the same compound, the max response in assay [3] is -2.01% and 0.448%.

As for `O.O.O.O.O.O.O.O=S(=O)([O-])[O-].[Co+2]`, in assay [4], the Potency result was “inactive”. Besides, the activation in assay [2] is -0.475%. Besides, the max response in assay [3] was -1.84%.

As to `C[C@H]1O[C@@H](O[C@H]2[C@@H](O)C[C@H](O[C@H]3[C@@H](O)C[C@H](O[C@H]4CC[C@@]5(C)[C@H](CC[C@@H]6[C@@H]5C[C@@H](O)[C@]5(C)[C@@H](C7=CC(=O)OC7)CC[C@]65O)C4)O[C@@H]3C)O[C@@H]2C)C[C@H](O)[C@@H]1O`, the activation was -3.56% and -2.4% in assay [1]; 2.26% and 1.31% in assay [2]. Besides, the Potency was 0.376 µM (active) in assay [5] and 9.44 µM (active) in assay [7]. Besides, the max response in assay [3] is 3.82% and -3.75%.

On to `CO[C@@H]1[C@H](OC(=O)/C=C/C=C/C=C/C=C/C(=O)O)CC[C@]2(CO2)[C@H]1[C@@]1(C)O[C@@H]1CC=C(C)C`, for which the activation was -0.892% in assay [1] and 1.85% in assay [2]. Moreover, in assay [3], the max response was -0.833%.

Take `Cc1ccc(S(=O)(=O)O)cc1C`: the Potency result in assay [4], in assay [5] and in assay [6] was “inactive” in each case. In addition, in assay [2], the activation is -1.47%. For the same compound, in assay [3], the max response was -6.39%.

On to `C[Si](C)(C)O[Si](C)(C)C`, for which the values for the activation in assay [1] and in assay [2] were -1.12% and 1.01%, respectively. In addition, the max response in assay [3] was -0.124%.

For the compound `C/C=C/C=C/C(=O)O`, the Potency entry in assay [5], in assay [6] and in assay [7] was “inactive” each time. Further, the activation in assay [2] is 0.214%. Also, the max response in assay [3] was 0.184%.

On to `OCCOCCOCCO`, for which the activation in assay [1] was -1.02% and -0.204%. Besides, the max response in assay [3] was 0.91% and -3.36%.

In the case of `O=C(OCc1ccccc1)c1ccc(O)cc1`, the activation in assay [2] was 0.611%. In addition, in assay [3], the max response was -0.0988%.

Take `OC[C@H]1O[C@@H]2O[C@H]3[C@H](O)[C@@H](O)[C@@H](O[C@H]4[C@H](O)[C@@H](O)[C@@H](O[C@H]5[C@H](O)[C@@H](O)[C@@H](O[C@H]6[C@H](O)[C@@H](O)[C@@H](O[C@H]7[C@H](O)[C@@H](O)[C@@H](O[C@H]1[C@H](O)[C@H]2O)O[C@@H]7CO)O[C@@H]6CO)O[C@@H]5CO)O[C@@H]4CO)O[C@@H]3CO`: the Potency result in assay [4], in assay [5], in assay [6] and in assay [7] was “inactive” throughout. Further, in assay [2], the activation was 1.89% and -0.569%. In assay [3], the max response was -0.429% and -5.48%.

Take `CO`: the activation is -0.694% in assay [1] and -0.288% in assay [2]. The Potency entry in assay [5] and in assay [7] was “inactive” in each case. In assay [3], the max response is -6.03%.

As to `N[C@@H](Cc1cc(I)c(Oc2ccc(O)c(I)c2)c(I)c1)C(=O)O`, in assay [3], the max response is -3.23%.

Consider `C=C1C(CCl)(CCl)C2(Cl)C(Cl)C(Cl)C1(Cl)C2(Cl)Cl` (centres undefined), for which the activation is 0.534% in assay [1] and 1.11% in assay [2]. The Potency in assay [6] was 66.8 µM (active). Also, in assay [3], the max response was 19%.

For `CCCCCCCCCCCCCCCCCC(=O)OC[C@@H](O)[C@H]1OC[C@H](O)[C@H]1O`, the figures for the activation in assay [1] and in assay [2] were -0.074% and 0.366%, respectively. Besides, in assay [3], the max response was 12.5%.

Consider `CC/C=C\C/C=C\C/C=C\CCCCCCCC(=O)O`, for which the Potency entry in assay [4], in assay [5] and in assay [7] was “inactive” each time. The activation in assay [2] is 0.211%. Also, the max response in assay [3] is 20%.

As to `CCCCO`, the Potency entry in assay [4], in assay [5] and in assay [6] was “inactive” each time. Further, in assay [2], the activation is -0.013% and -0.728%. In assay [3], the max response is -5.14% and -4.07%.

As for `CC(C)CCC[C@@H](C)[C@H]1CC[C@H]2[C@@H]3CC=C4C[C@@H](O)CC[C@]4(C)[C@H]3CC[C@]12C`, the activation in assay [1] was 0.0919%; in assay [2] it was -1.61%. Moreover, the max response in assay [3] was -0.612%.

In the case of `C=C(C)C1CC=C(C)CC1` (centres undefined), the activation was -0.265% and 0.532% in assay [1]; -2.32% and -0.122% in assay [2]. Also, in assay [3], the max response was -1.15% and 0.153%.

Turning to `NCCO/C=C/[C@H](N)C(=O)O`, the activation in assay [1] was -5.26%; in assay [2], 1.28%. For the same compound, in assay [3], the max response is 2.79%.
